Out of some 390,000 compounds screened, about 60 (0.02%) were called active. No stated cut-off is given here; in the data, active means activity change below about -50%; inconclusive means between about -30% and that limit; inactive means weaker than that. Shown is part of a subset that was picked to be rich in actives.
molecular target: Mucolipin-1 (Homo sapiens) (UniProt Q9GZU1); experiment: qHTS for Inhibitors of the Human Mucolipin Transient Receptor Potential 1 (TRPML1); conditions: TRPML1-inducible cells, Ca2+ dye fluorescence, FDSS; active compounds read low; inhibition of EC80 agonist-evoked calcium signal;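 further: stimulus is agonist 54-4 at its EC80 concentration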
Excerpt: Mutations of human Mucolipin transient receptor potential 1 (TRPML1) cause type IV mucolipidosis (ML4), a devastating neurodegenerative disease in young children. […] Currently, there is no treatment for ML4. […] Under physiological conditions, TRPMLs regulate membrane trafficking by transducing information about PI(3,5)P2 levels into changes in juxtaorganellar Ca2+, thereby triggering membrane fusion/fission events in the late endocytic pathways (endolysosomal trafficking). In addition, TRPML1 mediates release of Fe2+ from late endosomes and lysosomes, which is essential for cellular iron metabolism. Thus, impaired ion (Ca2+ and Fe2+) homeostasis underlies lysosomal dysfunction and ML4 phenotypes. In ML4 cells, the problem is twofold. First, defective Ca2+-dependent membrane trafficking due to TRPML1-deficiency causes accumulation of lipids and other bio-materials in the lysosome. The second strike comes from the lysosomal iron overload (due to impairment of TRPML1's Fe2+ conductivity), which converts the accumulated materials into the nondegradable (resistant to lysosomal degradation) lipofuscin (also called aging pigment) in the lysosome. Lipofuscin accumulation dramatically compromises the functions of lysosomes.
Niemann-Pick type C (NPC) disease is another lysosome storage disease (LSD) with severe neurodegeneration during the childhood. Currently, there is no cure for NPC. […] Thus, TRPML1 is likely to be an essential regulator of lysosome ion homeostasis. We specifically hypothesize that stimulating TRPML1's Fe2+/Ca2+ channel activity in the lysosome using synthetic agonists can alleviate neurodegeneration associated with ML4 or NPC.
To this end, a high throughput screen was developed in a miniaturized format to screen against the Molecular Libraries Small Molecule Repository (MLSMR) to find small molecules that act either as inhibitors or agonist against the TRPML1 channel.
NIH Chemical Genomics Center [NCGC]
NIH Molecular Libraries Probe Centers Network [MLPCN]
Assay Submitter (PI): Haoxing Xu, University of Michigan Ann Arbor
TRPML1-DL cells are dissociated from flasks, counted and, brought up to a density of 500,000 cells per mL of media containing a 1X Tet inducer. Using a Multidrop Combi, 3 uL of this cell solution is dispensed to each well of a 1536 TC treated, black, clear bottom hi base plate for a final cell density of 1,500 cells per well. The assay plates are incubated overnight (approximately 16 hours) at 37 degrees C and 5% CO2. Using a Multidrop Combi, 2 uL of ABD Ca8 no wash dye plus quencher is added to each well. The assay plates incubate at room temperature in the dark for 45-90 minutes. The assay plate is read on the FDSS using the following protocol: 10 second baseline read, 23 nL of compounds and controls are added using 1536 pintool, agonist read for 110 seconds, 1 uL EC80 addition (4 uM final 54-4 diluted in media), antagonist read for 110 seconds.
On the % scale 0 is the no-effect control and ±100 the full control effect.

Chain of Mucolipin-1 (Homo sapiens) (Q9GZU1 whole entry, looked up, the tested form may be a part): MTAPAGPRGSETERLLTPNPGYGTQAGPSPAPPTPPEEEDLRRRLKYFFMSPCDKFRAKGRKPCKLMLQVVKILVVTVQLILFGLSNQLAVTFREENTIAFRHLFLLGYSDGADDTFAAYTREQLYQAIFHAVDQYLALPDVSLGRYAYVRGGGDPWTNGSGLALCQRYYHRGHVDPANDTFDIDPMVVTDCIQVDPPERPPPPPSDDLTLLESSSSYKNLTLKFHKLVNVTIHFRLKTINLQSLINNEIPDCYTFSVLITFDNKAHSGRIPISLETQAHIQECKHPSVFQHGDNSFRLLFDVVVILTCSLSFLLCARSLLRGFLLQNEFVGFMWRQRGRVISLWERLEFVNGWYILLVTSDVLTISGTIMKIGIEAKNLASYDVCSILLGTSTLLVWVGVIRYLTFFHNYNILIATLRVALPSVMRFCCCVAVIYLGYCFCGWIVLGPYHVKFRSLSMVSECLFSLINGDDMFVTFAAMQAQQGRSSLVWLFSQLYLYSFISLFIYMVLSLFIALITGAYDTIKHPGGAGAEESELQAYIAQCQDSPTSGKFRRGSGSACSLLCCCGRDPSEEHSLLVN

Activity change, negative = inhibition, inactive:
CCOC(=O)C1CCCN(Cc2nc(N)nc(Nc3ccc(C)cc3)n2)C1 (configuration not stated) -0.383%, Cc1ccc(C)c(Oc2c(C(F)(F)F)oc3c(CN4CCN(C)CC4)c(O)ccc3c2=O)c1 11.9%, COc1ccc(N2C(=O)CS(=O)(=O)C23C(=O)N(Cc2ccc(C)cc2)c2ccccc23)cc1Cl (configuration not stated) 40.4%, COc1c(Cl)cc(C(=O)N(Cc2ccccc2F)C2CCS(=O)(=O)C2)cc1Cl (configuration not stated) -13.9%, O=C(CS(=O)(=O)c1cccc2nsnc12)N1CCN(c2cccc(Cl)c2)CC1 -7.54%, COc1ccc(NC(=O)CSc2nc3ccccc3n2CC(=O)N2CCCCC2C)cc1 (configuration not stated) 9.59%, Cc1cc(C)cc(NC(=O)Cc2csc(C)n2)c1 2.64%, COc1cccc(Cn2c(SCc3ccc(C(=O)N4CCCCC4)cc3)nc3ccncc32)c1 17.2%, COc1ccc(NC(=O)NC(C)c2c(-n3cccc3)sc(C)c2C)cc1OC (configuration not stated) 12.5%, CCN(Cc1ccccc1)S(=O)(=O)c1ccc2c(c1)CCCN2C(C)=O -2.82%, COc1ccc(-c2c3c(=O)n(C)c(=O)n(C)c3c3c(C)nc4ccccc4n23)cc1 -0.184%, Cn1nnnc1SCCCNCc1ccc(Cl)cc1 25.2%, CC(=O)Nc1ccc(NC(=O)CCCc2nc(-c3ccc(C(C)(C)C)cc3)no2)cc1 -23.6%, COc1ccc(N2CCN(C(=O)C3CCCN(C(=O)c4cc5sccc5n4C)C3)CC2)cc1 (configuration not stated) -10.9%, Cc1ccc(-n2c(SCC(=O)c3ccccc3)nc3c([nH]c4ccccc43)c2=O)cc1 13.9%, Cc1cc(C)cc(OCC(=O)Nc2c(C(=O)c3ccccc3)oc3ccccc23)c1 -3.38%, COc1cc(NC(=O)c2noc3c2CSc2ccccc2-3)cc(OC)c1OC 8.19%, Cc1cccc(C(=O)N2c3nc(-c4ccco4)nn3C3(CCCCC3)[C@@H]3CCCC[C@@H]32)c1 -0.973%, Cc1cccc2c1-c1sc(C(=O)Nc3ccc(F)cc3F)cc1CO2 18.7%, Cc1ccc(C)c(N2C(=O)N(Cc3c(F)cccc3Cl)c3ccccc3S2(=O)=O)c1 -2.54%, CC1CN(C(=O)N2CCC(C(=O)NCc3ccco3)CC2)c2cc(Cl)ccc2O1 (configuration not stated) 31.2%, CCc1ccc(CNC(=O)c2ccc(CS(=O)c3ccc(Br)cc3)o2)cc1 (configuration not stated) 34.7%, O=C(CCc1nc(CN2CCN(S(=O)(=O)c3ccc(Cl)cc3)CC2)no1)N1CCCCC1 8.21%, CC(=O)Nc1ccc(NC(=O)c2cc3sccc3n2Cc2ccc(F)cc2)cc1 8.5%, Cc1ccccc1CNC(=O)CSc1nnc(C)c2c(C)n(-c3ccccc3)nc12 2.86%, Cc1ccccc1C(=O)NCc1nc(-c2ccc(Cl)cc2)no1 -1.57%, Cc1c(NC(=O)C(C)(C)C)cccc1-c1nc2ccccc2s1 -0.118%, O=C(CSCc1cnn(-c2ccccc2)c1-n1cccc1)NCc1ccccc1Br 2.1%, CC(C)(C)n1ncc2c(=O)n(Cc3ccc(C(=O)c4ccccc4)cc3)cnc21 1.11%, COc1ccc(C2CC(O)(c3ccccc3)Oc3cc(C)cc(C)c32)cc1 (configuration not stated) 9.65%, CCCOc1ccc(C(=O)Nc2ccc3oc(-c4cccc(Cl)c4Cl)nc3c2)cc1 -2.03%, O=C(NCCC1=CCCCC1)c1ccc2c(c1)N(Cc1ccccc1F)C(=O)c1ccccc1S2(=O)=O 3.43%, CCc1ccc(CNC(=O)C2CCN(c3nn4cc(-c5ccc(F)cc5)nc4s3)CC2)cc1 20.9%, Cc1ccc2c(=O)c(C(=O)c3ccc(F)cc3)cn(CC(=O)NC3CCCCC3)c2n1 -15.9%, Cc1ccc(OCCSc2nc(C)c(Cc3ccccc3)c(=O)[nH]2)cc1 -16.6%, Cc1cc(F)ccc1NC1(c2ccccc2)C(=O)c2ccccc2C1=O 2.11%, CCc1ccc(S(=O)(=O)Nc2cc3c(C(=O)OCc4ccccc4)c(C)oc3c3ccccc23)cc1 28.4%, CCOc1ccc(C2C(=O)N(C3CCCCC3)CC(=O)N2CCC2=CCCCC2)cc1OC (configuration not stated) -3.98%, Cc1ccc(NC(=O)NC(C)c2c(-n3cccc3)sc(C)c2C)c(C)c1 (configuration not stated) 43%, CCc1nn(CC(=O)N2CCN(c3cccc(C(F)(F)F)c3)CC2)c(=O)c2cc3occc3n12 2.52%, CCOc1ccc(S(=O)(=O)Nc2ccc3oc4c(c3c2)CC(C)CC4)cc1 (configuration not stated) 2.72%, CCn1c(C(=O)Nc2cc(Cl)ccc2C)cc2sc(Cl)cc21 16.9%, COc1ccc(CCC(=O)NCc2ccc3c(c2)CCN3C(=O)c2ccc(F)cc2)cc1 -24.8%, Cc1nc(SCC(=O)N2CCN(c3ccccc3)CC2)[nH]c(=O)c1C 14.8%, Cc1c(NS(=O)(=O)c2ccc(Cl)cc2)c(=O)n(-c2ccccc2)n1C -2.41%, Cc1nn(C(C)C(=O)NCCc2ccccc2)c(=O)c2c1sc1ccccc12 (configuration not stated) -5.78%, CCN(CC)/[N+]([O-])=N/OCOC(=O)Cc1c(C)n(C(=O)c2ccc(Cl)cc2)c2ccc(OC)cc12 37.6%
